Assay results from PubChem BioAssay (NCATS).
Results filed as inconclusive are left out. Activity calls are given as the source filed them. The call rests on the fitted dose curve; in most records, active means well fitted cell-killing curve with a large enough effect; inconclusive means small, poorly fitted or top-dose-only effect, or effect the other way; inactive means no such curve, though single readings can be large or run the other way.

Columns and labels:
[1] = Quantitative High-Throughput drug screen in 47 multiple myeloma cell lines against the NCATS MIPE library collection: MM1R_ATCC cell viability assay (AID 1918981); further: nearly all actives have a fitted effect of over 35% in size; further: potency means the concentration at half of the fitted maximal effect
Procedure, shortened: (§1)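 qHTS format: cells plated (500/well), pin-dosed with MIPE 4.0 compounds, kept 48 h at 37 °C. Readout was CellTiter-Glo luminescence, median RLU.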

[2] = Quantitative High-Throughput drug screen in 47 multiple myeloma cell lines against the NCATS MIPE library collection: LP1_DSMZ cell viability assay (AID 1918982); further: nearly all actives have a fitted effect of over 35% in size; further: potency means the concentration at half of the fitted maximal effect
Procedure, shortened: as §1

[3] = Quantitative High-Throughput drug screen in 47 multiple myeloma cell lines against the NCATS MIPE library collection: KMS28PE_JCRB cell viability assay (AID 1918983); further: nearly all actives have a fitted effect of over 35% in size; further: potency means the concentration at half of the fitted maximal effect
Procedure, shortened: as §1

[4] = Quantitative High-Throughput drug screen in 47 multiple myeloma cell lines against the NCATS MIPE library collection: L363_DSMZ cell viability assay (AID 1918984); further: nearly all actives have a fitted effect of over 40% in size; further: potency means the concentration at half of the fitted maximal effect
Procedure, shortened: as §1

[5] = Quantitative High-Throughput drug screen in 47 multiple myeloma cell lines against the NCATS MIPE library collection: KMS34_JCRB cell viability assay (AID 1918985);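 further: 100% = DMSO-only wells and 0% = media-only wells; nearly all actives have a fitted effect of over 40% in size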
Procedure, shortened: as §1

[6] = Quantitative High-Throughput drug screen in 47 multiple myeloma cell lines against the NCATS MIPE library collection: OPM1_PLB cell viability assay (AID 1918989); further: nearly all actives have a fitted effect of over 40% in size; further: potency means the concentration at half of the fitted maximal effect
Procedure, shortened: as §1

[7] = Quantitative High-Throughput drug screen in 47 multiple myeloma cell lines against the NCATS MIPE library collection: SKMM1_PLB cell viability assay (AID 1919863); settings: SKMM1 myeloma viability, CellTiter-Glo ATP, 48 h; viability: active compounds read low; further: nearly all actives have a fitted effect of over 35% in size; further: potency means the concentration at half of the fitted maximal effect; on viability: series mostly up to about 46 µM
Procedure, shortened: as §1

[8] = Quantitative High-Throughput drug screen in 47 multiple myeloma cell lines against the NCATS MIPE library collection: U266_ATCC cell viability assay (AID 1919864); further: nearly all actives have a fitted effect of over 35% in size; further: potency means the concentration at half of the fitted maximal effect
Procedure, shortened: as §1

[9] = Quantitative High-Throughput drug screen in 47 multiple myeloma cell lines against the NCATS MIPE library collection: XG1_PLB cell viability assay (AID 1919866); further: nearly all actives have a fitted effect of over 35% in size; further: potency means the concentration at half of the fitted maximal effect
Procedure, shortened: as §1

[10] = Quantitative High-Throughput drug screen in 47 multiple myeloma cell lines against the NCATS MIPE library collection: VP6_DJ cell viability assay (AID 1919867); further: nearly all actives have a fitted effect of over 40% in size; further: potency means the concentration at half of the fitted maximal effect
Procedure, shortened: as §1

[11] = Quantitative High-Throughput drug screen in 47 multiple myeloma cell lines against the NCATS MIPE library collection: RPMI8226_ATCC cell viability assay (AID 1919871); further: nearly all actives have a fitted effect of over 30% in size; further: potency means the concentration at half of the fitted maximal effect
Procedure, shortened: as §1

[12] = Quantitative High-Throughput drug screen in 47 multiple myeloma cell lines against the NCATS MIPE library collection: OPM2_DSMZ cell viability assay (AID 1919872); further: nearly all actives have a fitted effect of over 30% in size; further: potency means the concentration at half of the fitted maximal effect
Procedure, shortened: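 Viability readout: CellTiter-Glo luminescence following 5 min room-temperature incubation with reagent. Prior exposure: 48 h, 37C, humidified 5% CO2, 500 cells per well.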

[13] = Quantitative High-Throughput drug screen in 47 multiple myeloma cell lines against the NCATS MIPE library collection: OCIMY7_PLB cell viability assay (AID 1918987); further: nearly all actives have a fitted effect of over 65% in size; further: potency means the concentration at half of the fitted maximal effect
Procedure, shortened: as §1

[14] = Quantitative High-Throughput drug screen in 47 multiple myeloma cell lines against the NCATS MIPE library collection: OCIMY5_PLB cell viability assay (AID 1918988); further: nearly all actives have a fitted effect of over 65% in size; further: potency means the concentration at half of the fitted maximal effect
Procedure, shortened: as §1

[15] = Quantitative High-Throughput drug screen in 47 multiple myeloma cell lines against the NCATS MIPE library collection: PE2_PLB cell viability assay (AID 1919869); further: nearly all actives have a fitted effect of over 35% in size; further: potency means the concentration at half of the fitted maximal effect
Procedure, shortened: as §1

[16] = Quantitative High-Throughput drug screen in 47 multiple myeloma cell lines against the NCATS MIPE library collection: KMS28BM_JCRB cell viability assay (AID 1919874); further: nearly all actives have a fitted effect of over 35% in size; further: potency means the concentration at half of the fitted maximal effect
Procedure, shortened: as §1

[17] = Quantitative High-Throughput drug screen in 47 multiple myeloma cell lines against the NCATS MIPE library collection: XG6_PLB cell viability assay (AID 1919865); further: nearly all actives have a fitted effect of over 40% in size; further: potency means the concentration at half of the fitted maximal effect
Procedure, shortened: as §1

[18] = Quantitative High-Throughput drug screen in 47 multiple myeloma cell lines against the NCATS MIPE library collection: KMS11_JCRBsus cell viability assay (AID 1919873); further: nearly all actives have a fitted effect of over 50% in size; further: potency means the concentration at half of the fitted maximal effect
Procedure, shortened: as §1

[19] = Quantitative High-Throughput drug screen in 47 multiple myeloma cell lines against the NCATS MIPE library collection: UTMC2_PLB cell viability assay (AID 1919868); further: nearly all actives have a fitted effect of over 55% in size; further: potency means the concentration at half of the fitted maximal effect
Procedure, shortened: as §1

[20] = Quantitative High-Throughput drug screen in 47 multiple myeloma cell lines against the NCATS MIPE library collection: PCM6_Riken cell viability assay (AID 1919870); further: nearly all actives have a fitted effect of over 30% in size; further: potency means the concentration at half of the fitted maximal effect
Procedure, shortened: as §1

Nc1nc(N)nc(-c2cc(Cl)ccc2Cl)n1
active: Potency [10] 6.62 µM
inactive: Potency [1] | Potency [2] | Potency [3] | Potency [4] | Potency [5] | Potency [6] | viability [7] 131% | Potency [8] | Potency [9] | Potency [11] | Potency [12]

CCCCc1oc2ccc(NS(C)(=O)=O)cc2c1C(=O)c1ccc(OCCCN(CCCC)CCCC)cc1
active: Potency [1] 14.8 µM | Potency [2] 16.6 µM | Potency [3] 20.9 µM | Potency [4] 8.33 µM | Potency [13] 18.7 µM | Potency [14] 4.69 µM | Potency [6] 13.2 µM | Potency [7] 18.7 µM | Potency [8] 14.8 µM | Potency [9] 11.8 µM | Potency [10] 7.43 µM | Potency [15] 23.5 µM | Potency [11] 16.6 µM | Potency [12] 23.5 µM | Potency [16] 13.2 µM

CCOC(=O)c1ccc(OC(=O)CCCCCN=C(N)N)cc1
inactive: Potency [1] | Potency [2] | Potency [3] | Potency [4] | Potency [5] | Potency [6] | viability [7] 127% | Potency [8] | Potency [17] | Potency [9] | Potency [10] | Potency [15] | Potency [12] | Potency [18] | Potency [16]

CNC(=O)c1cc(Oc2ccc(NC(=O)Nc3ccc(Cl)c(C(F)(F)F)c3)cc2)ccn1
active: Potency [1] 20.9 µM | Potency [2] 20.9 µM | Potency [3] 26.4 µM | Potency [4] 6.62 µM | Potency [13] 3.32 µM | Potency [14] 23.5 µM | Potency [6] 10.5 µM | Potency [7] 29.6 µM | Potency [8] 23.5 µM | Potency [17] 0.148 µM | Potency [9] 5.9 µM | Potency [10] 8.33 µM | Potency [19] 9.35 µM | Potency [15] 7.43 µM | Potency [11] 20.9 µM | Potency [18] 20.9 µM | Potency [16] 20.9 µM

C1CCC(C(CC2CCCCN2)C2CCCCC2)CC1 (configuration not stated)
active: Potency [1] 9.35 µM | Potency [2] 14.8 µM | Potency [3] 18.7 µM | Potency [4] 8.33 µM | Potency [13] 14.8 µM | Potency [14] 9.35 µM | Potency [6] 10.5 µM | Potency [7] 18.7 µM | Potency [8] 11.8 µM | Potency [17] 20.9 µM | Potency [9] 13.2 µM | Potency [10] 8.33 µM | Potency [19] 13.2 µM | Potency [15] 18.7 µM | Potency [20] 10.5 µM | Potency [11] 11.8 µM | Potency [12] 23.5 µM | Potency [18] 8.33 µM | Potency [16] 9.35 µM

CCn1cc(C(=O)O)c(=O)c2cc(F)c(N3CCN(C)CC3)cc21
inactive: Potency [1] | Potency [2] | Potency [3] | Potency [5] | Potency [14] | Potency [8] | Potency [9] | Potency [10] | Potency [19] | Potency [15] | Potency [20] | Potency [12] | Potency [18]
active: Potency [4] 5.26 µM | Potency [7] 5.26 µM

CC[C@H](NC(C)C)[C@H](O)c1ccc(O)c2[nH]c(=O)ccc12
active: Potency [1] 0.59 µM | Potency [14] 0.0833 µM
inactive: Potency [2] | Potency [3] | Potency [4] | Potency [6] | Potency [8] | Potency [17] | Potency [9] | Potency [19] | Potency [12] | Potency [16]

CC(C)(C)C(=O)OCOP(=O)(COCCn1cnc2c(N)ncnc21)OCOC(=O)C(C)(C)C
active: Potency [1] 0.332 µM | Potency [2] 16.6 µM | Potency [3] 4.18 µM | Potency [4] 4.69 µM | Potency [14] 1.87 µM | Potency [6] 6.62 µM | Potency [7] 20.9 µM | Potency [8] 0.332 µM | Potency [17] 0.469 µM | Potency [10] 1.05 µM | Potency [19] 0.526 µM | Potency [15] 0.187 µM | Potency [11] 18.7 µM | Potency [12] 23.5 µM | Potency [18] 23.5 µM | Potency [16] 11.8 µM

CCOC(=O)[C@H](CCc1ccccc1)N[C@H]1CCc2ccccc2N(CC(=O)O)C1=O
active: Potency [1] 20.9 µM | Potency [2] 20.9 µM | Potency [3] 20.9 µM | Potency [4] 7.43 µM | Potency [14] 23.5 µM | Potency [6] 16.6 µM | Potency [8] 18.7 µM | Potency [17] 14.8 µM | Potency [9] 18.7 µM | Potency [10] 18.7 µM | Potency [19] 29.6 µM | Potency [15] 20.9 µM | Potency [11] 18.7 µM | Potency [18] 8.33 µM | Potency [16] 18.7 µM

CCOCC(O)COc1ccc(NC(=O)CC[S+](C)C)cc1 (configuration not stated)
inactive: Potency [1] | Potency [2] | Potency [3] | Potency [4] | Potency [14] | Potency [6] | viability [7] 111% | Potency [17] | Potency [9] | Potency [10] | Potency [19] | Potency [15] | Potency [11] | Potency [16]

COc1cc(NS(=O)(=O)c2ccc(N)cc2)nc(OC)n1
inactive: Potency [1] | Potency [2] | Potency [3] | Potency [4] | Potency [13] | Potency [6] | viability [7] 133% | Potency [8] | Potency [17] | Potency [9] | Potency [15] | Potency [11] | Potency [12] | Potency [16]

CCN(CC)CCn1c(=O)c(Cc2ccc(OC)cc2)nc2ccccc21
inactive: Potency [1] | Potency [2] | Potency [3] | Potency [4] | Potency [14] | Potency [6] | viability [7] 134% | Potency [8] | Potency [9] | Potency [15] | Potency [11] | Potency [12] | Potency [18] | Potency [16]

CCc1c2c(nc3ccc(OC(=O)N4CCC(N5CCCCC5)CC4)cc13)-c1cc3c(c(=O)n1C2)COC(=O)[C@]3(O)CC
active: Potency [1] 1.05 µM | Potency [2] 0.59 µM | Potency [3] 1.87 µM | Potency [4] 0.0372 µM | Potency [13] 0.296 µM | Potency [14] 1.48 µM | Potency [6] 13.2 µM | Potency [7] 0.526 µM | Potency [8] 0.166 µM | Potency [10] 1.18 µM | Potency [19] 0.418 µM | Potency [15] 0.935 µM | Potency [11] 0.372 µM | Potency [16] 0.469 µM
